Screening results (PubChem BioAssay)
Hits are enriched below; roughly 1.1% of the tested compounds scored in any of these assays.
MBNL1-CUG inh = inhibitors of human MBNL1 binding to CUG repeat RNA; TR-FRET MBNL1-His/biotin-(CUG)12 binding, 665/545 ratio; hit rate 0.036% among 280,000; Potency, µM (top dose mostly 57.5 µM), without a hit: at the top dose activity change, negative = inhibition, actives largely listed as inhibitors; Q9NR56; active = well fitted inhibition curve with a large enough effect in the signal ratio, with a control signal flat, not every such curve was filed as active; inconclusive = small, poorly fitted or top-dose-only effect, or effect the other way, or a change in a side signal; inactive = no such curve, though single readings can be large or run the other way; the % refers to the signal ratio; note: potency is the fitted concentration of half-maximal effect; % is set by controls: 0 for no effect and ±100 for the full control effect
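Ratiometric TR-FRET (665 over 545 nm, excitation 340 nm) tracks disruption of MBNL1-His/biotin-(CUG)12 complex after 60 min at room temperature, with compounds at 92 nM to 58 uM final.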
LMNA splice mod = changes lamin A minigene splicing in HeLa cells; HeLa LMNA splicing GFP/RFP minigene ratio, 48 h; Potency, µM (highest dose often 46.1 µM), for inactives: at the top dose ratio change, negative = inhibition, most hits filed as inhibitors; hit rate 0.01% among 200,000; AID 1487; active = well fitted inhibition curve with a large enough effect in the signal ratio, with a control signal flat, not every such curve was filed as active; inconclusive = small, poorly fitted or top-dose-only effect, or effect the other way, or a change in a side signal; the % refers to the signal ratio; note: potency is the fitted concentration of half-maximal effect; % is set by controls: 0 for no effect and ±100 for the full control effect
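Read-out is the ratio of GFP to DsRed2 object intensity, acquired by 488 nm laser-scanning cytometry on HeLa lamin A-EGFP minigene reporter cells. Compound incubation 48 hrs at 37 °C in Opti-MEM with 2% FBS; DMSO 0.5% final.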
HTT cytoprotect = Huntington cell model cytoprotection by ATP luminescence. PC12 HTT-Q103 induced, cytoprotection, ATP luminescence, 40 h. Potency, µM (series often up to 56.4 µM), without a hit: cytoprotection (ATP increase), usual class: activators. hit rate 0.14% among 230,000. AID 1471; note: potency is the fitted concentration of half-maximal effect; % of control where 0% means no effect; nearly all actives have a fitted effect of over 45% in size
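Cells were plated at 1500 per well in phenol red-free DMEM with 5% equine and 5% calf serum. Tebufenozide (100 nM final) and compounds were added, then ATPlite reagent, and luminescence was read.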
HTT aggregate = reduces HttQ103-GFP aggregates in PC12 cells | PC12 HttQ103-GFP aggregates, Acumen cytometry, 40 h | hit rate 1.1% among 220,000 | Potency, µM (titrated, usually from 46.1 µM), for the others: at the top dose activity change, negative = inhibition, hits mostly inhibitors; note: potency is the fitted concentration of half-maximal effect; % is set by controls: 0 for no effect and ±100 for the full control effect; nearly all actives have a fitted effect of over 60% in size
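Using laser scanning cytometry, GFP-positive aggregates were counted after lysis of PC12 cells induced with 100 nM tebufenozide to express HTT exon 1 Q103–GFP. Compounds were tested in titration.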
CBFb RUNX1 block = CBF-beta/RUNX1 interaction disruption; Q01196+Q13951; AlphaScreen CBFb-His/RUNX1-biotin binding, biochemical; Potency, µM (doses to about 59.8 µM), inactives show at the top dose activity, negative = inhibition, hits mostly inhibitors; 230,000 tested, under 10 active; AID 1477; note: % of control where 0% means no effect
Target sequence (Q01196 whole entry, looked up): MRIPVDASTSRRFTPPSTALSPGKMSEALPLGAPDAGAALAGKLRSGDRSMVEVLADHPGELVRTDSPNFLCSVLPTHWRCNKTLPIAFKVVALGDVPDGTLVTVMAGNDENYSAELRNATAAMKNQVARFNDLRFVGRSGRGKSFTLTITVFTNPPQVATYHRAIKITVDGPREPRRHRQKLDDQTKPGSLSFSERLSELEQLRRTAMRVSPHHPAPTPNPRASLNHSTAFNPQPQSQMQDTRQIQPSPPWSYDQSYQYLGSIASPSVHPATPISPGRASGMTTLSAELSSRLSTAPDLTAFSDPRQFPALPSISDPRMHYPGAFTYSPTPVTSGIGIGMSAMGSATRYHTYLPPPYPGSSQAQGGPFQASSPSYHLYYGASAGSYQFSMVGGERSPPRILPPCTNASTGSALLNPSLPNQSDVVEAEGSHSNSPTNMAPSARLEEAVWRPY
Target sequence (Q13951 whole entry, looked up): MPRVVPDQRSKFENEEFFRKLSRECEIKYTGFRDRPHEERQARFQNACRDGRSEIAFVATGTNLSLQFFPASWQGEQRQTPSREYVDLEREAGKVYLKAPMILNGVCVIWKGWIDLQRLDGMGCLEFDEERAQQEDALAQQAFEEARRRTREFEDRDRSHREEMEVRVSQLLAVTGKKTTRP
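CBFb-His/RUNX1-biotin, 30 nM each, preincubated 20 min RT; compound 15 min RT; Ni + streptavidin beads 50 ng each, 90 min RT; AlphaScreen read.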
NPSR antagonist = neuropeptide S receptor (human) antagonism, cAMP; Q6W5P4; CHO-NPSR cells, cAMP TR-FRET, antagonist mode; Potency, µM (doses to about 38.3 µM), without a hit: top-dose activity change, negative = inhibition, most hits filed as inhibitors; hit rate 1% among 220,000; AID 1461; note: potency is the fitted concentration of half-maximal effect; % is set by controls: 0 for no effect and ±100 for the full control effect; nearly all actives have a fitted effect of over 50% in size
* hit, by the source's call; [ ] = dose if it differs, or a comment. Unless noted, calls come from the whole dose curve; as a rule, active = well fitted curve in the direction sought with a large enough effect; inconclusive = small, poorly fitted or top-dose-only effect, or another doubt; inactive = no such curve, though single readings can be large; an effect the other way counts as inactive or inconclusive.

For N/C(=N\NC(=O)c1sccc1OCc1ccc(Cl)cc1Cl)c1ccccn1 the results were MBNL1-CUG inh -3.7%, HTT cytoprotect -11.2%, HTT aggregate 1.78µM*, CBFb RUNX1 block 0.6% and NPSR antagonist -13.4%.
Screening Clc1ccc(-c2c[n+](Cc3ccc(Cl)cc3Cl)c3n2CCCCC3)cc1 returned MBNL1-CUG inh -3.0%, HTT cytoprotect -46.0%[10 µM], HTT aggregate -3.7%[9.22 µM], CBFb RUNX1 block -5.8% and NPSR antagonist inconclusive.
For CCN(CC)c1ccc2cc(-c3nnc(-c4ccncc4)o3)c(=O)oc2c1 the results were MBNL1-CUG inh inconclusive, LMNA splice mod inconclusive, HTT cytoprotect -2.4%[10 µM], HTT aggregate 2.51µM*, CBFb RUNX1 block 8.7% and NPSR antagonist -10.6%[46.1 µM].
Screening Cc1cccc(-c2nc(CCNC(=O)c3ccccc3Br)cs2)c1 returned LMNA splice mod 0.3%[46 µM].
Screening O=C(CN1CCOCC1)n1c2ccccc2c2ccccc21 returned MBNL1-CUG inh 6.2%, LMNA splice mod -7.3%, HTT cytoprotect -8.4%[10 µM], HTT aggregate 2.82µM*, CBFb RUNX1 block -0.6% and NPSR antagonist -4.8%[46.1 µM].
O=C(NCc1ccco1)c1ccc2nc3sc4c(c3c(=O)n2c1)CCCC4 was read as MBNL1-CUG inh inconclusive, LMNA splice mod 2.3%, HTT cytoprotect -11.9%[10 µM], HTT aggregate inconclusive, CBFb RUNX1 block 15.4% and NPSR antagonist 10µM*.
Screening O=c1cc(-c2cccc(O)c2O)oc2ccccc12 returned HTT cytoprotect inconclusive and CBFb RUNX1 block -23.6%[21.7 µM].
O=[N+]([O-])c1ccc(O)c(Nc2ncnc3ccc(Br)cc23)c1 was read as MBNL1-CUG inh 8.2%, HTT cytoprotect -157.3%, HTT aggregate 31.6µM*, CBFb RUNX1 block -3.9% and NPSR antagonist -34.2%.
`Cc1[nH]c2ccc(F)cc2c1CCN(Cc1cccnc1)C(=S)Nc1cccc(F)c1` gave MBNL1-CUG inh -1.6%, HTT aggregate -4.5%, CBFb RUNX1 block -29.3% and NPSR antagonist 10µM*.
Nc1nc(N)nc(-c2ccc(Cl)cc2)n1 was read as MBNL1-CUG inh 9.5%, LMNA splice mod 1.3%, HTT cytoprotect -21.2%, HTT aggregate -4.7%[9.22 µM], CBFb RUNX1 block -1.5% and NPSR antagonist -9.3%[46.1 µM].
COc1ccc(S(=O)(=O)Nc2cccc(SC)c2)cc1OC was read as MBNL1-CUG inh inconclusive, LMNA splice mod inconclusive, HTT cytoprotect 5.3%[10 µM], HTT aggregate 0.708µM*, CBFb RUNX1 block -1.2% and NPSR antagonist -3.2%[46.1 µM].
Screening Cc1nc(C)n(CC(O)COc2ccc3cc(Br)ccc3c2)n1 (configuration not stated) returned MBNL1-CUG inh 1.1%, LMNA splice mod inconclusive, HTT cytoprotect -18.0%, HTT aggregate 12.6µM*, CBFb RUNX1 block 4.5% and NPSR antagonist -16.9%[46.1 µM].
`CSc1nc(Oc2ccc3ccccc3c2)c2ccccc2n1` gave MBNL1-CUG inh inconclusive, LMNA splice mod -16.9%, HTT cytoprotect -24.3%[10 µM], HTT aggregate 10µM*, CBFb RUNX1 block 2.2% and NPSR antagonist -11.0%[46.1 µM].
For C=CCC(C)(NCc1ccccc1)C(=O)OCC (configuration not stated) the results were HTT cytoprotect 17.8% and CBFb RUNX1 block 14.3%.
CCCn1c(SCC(=O)c2cc(C)n(-c3ccc4c(c3)OCO4)c2C)n[nH]c1=O was read as MBNL1-CUG inh 3.7%, LMNA splice mod inconclusive, HTT cytoprotect 3.55µM*, HTT aggregate -29.0%, CBFb RUNX1 block -8.8% and NPSR antagonist -12.9%[46.1 µM].
CC(C)C[C@H](N)C(=O)N[C@H](C(=O)N[C@H](C(=O)N[C@@H](Cc1ccc(O)cc1)C(=O)N1CCC[C@H]1C(=O)N[C@@H](Cc1c[nH]c2ccccc12)C(=O)N[C@H](C(=O)N[C@@H](CCC(N)=O)C(=O)N[C@@H](CCCN=C(N)N)C(=O)O)[C@@H](C)O)C(C)C)C(C)C was read as HTT cytoprotect -32.4% and CBFb RUNX1 block 14.1%.
For CSc1ccccc1-c1n[nH]c(=S)o1 the results were MBNL1-CUG inh inconclusive, LMNA splice mod 9.6%[46 µM], HTT cytoprotect 12.8%[10 µM], HTT aggregate -5.0%, CBFb RUNX1 block -7.2% and NPSR antagonist 3.98µM*.
`Cc1cc(=O)[nH]c(N2CCOCC2)n1` gave MBNL1-CUG inh -0.5%, LMNA splice mod 23.2%[46 µM], CBFb RUNX1 block 5.2% and NPSR antagonist 3.8%.
`CCS(=O)(=O)N1CC(=O)N(c2ccc(C)c(C)c2)C(C)(C(=O)NC2CCCCC2)C1` (configuration not stated) gave LMNA splice mod 10.2%[46 µM].
Screening Cc1ccc(NC(=O)Cn2c(=O)n(Cc3ccccc3)c(=O)c3c2c2cc(C)ccc2n3C)cc1 returned LMNA splice mod 5.9%[46 µM].
`CC(C)C(=O)N(c1ccc2oc(=O)sc2c1)S(=O)(=O)c1cccs1` gave MBNL1-CUG inh 12.4%, LMNA splice mod 3.3%, HTT cytoprotect 12.6µM*, CBFb RUNX1 block -22.7% and NPSR antagonist -9.6%[46.1 µM].
O=C(N/N=C/c1ccccc1O)C1(O)c2ccccc2-c2ccccc21 was read as MBNL1-CUG inh 6.5%, LMNA splice mod inconclusive, HTT cytoprotect 31.9%[1.9 µM], HTT aggregate 10µM*, CBFb RUNX1 block -20.8% and NPSR antagonist -1.6%.
Screening O=C(c1cc(Cl)ccc1Cl)N1CCN(c2ccccn2)CC1 returned MBNL1-CUG inh 4.7%, LMNA splice mod -5.5%, HTT cytoprotect -2.4%, HTT aggregate -16.6%, CBFb RUNX1 block 5.7% and NPSR antagonist -12.5%[46.1 µM].
C/C=C/C=C/C=O was read as HTT cytoprotect 3.4% and CBFb RUNX1 block -3.0%[21.7 µM].
For O=C1C(=O)c2ccc(-c3ccccc3)cc2-c2ccccc21 the results were MBNL1-CUG inh inconclusive, LMNA splice mod inconclusive, HTT cytoprotect -97.2%[10 µM], HTT aggregate 4.47µM*, CBFb RUNX1 block -16.3% and NPSR antagonist 3.98µM*.
For CC(=O)NC(c1ccc(C)cc1)c1cc([N+](=O)[O-])c2cccnc2c1O (configuration not stated) the results were MBNL1-CUG inh 4.9%, LMNA splice mod inconclusive, HTT cytoprotect -64.6%[10 µM], HTT aggregate inconclusive, CBFb RUNX1 block inconclusive and NPSR antagonist -12.1%.
COc1ccc(C(=O)OC2CC3CC[C@H](C2)N3C(C)=O)cc1OC (some centres not stated) was read as HTT cytoprotect -0.7% and CBFb RUNX1 block 6.0%.
`Nc1nc(Cl)nc2c1ncn2[C@@H]1O[C@H](COP(=O)(O)OP(=O)(O)OP(=O)(O)O)[C@H](O)[C@H]1O` gave LMNA splice mod inconclusive, CBFb RUNX1 block 0.9% and NPSR antagonist inconclusive.
`N#C/C(=C/c1ccc([N+](=O)[O-])cc1)C(N)=O` gave MBNL1-CUG inh inconclusive, HTT cytoprotect -7.3%, HTT aggregate 19.5%, CBFb RUNX1 block 14.0% and NPSR antagonist 9.0%.
For CC(C)C(=O)Nc1cccc(C(=O)N2CCCCC2C)c1 (configuration not stated) the results were MBNL1-CUG inh 0.3%, LMNA splice mod -11.9%, HTT cytoprotect -4.9%, HTT aggregate 10µM*, CBFb RUNX1 block 1.7% and NPSR antagonist -7.5%[46.1 µM].
